Experimental data as given in PubChem BioAssay (NCI).
This is part of a sample that, as a whole, favours compounds with a hit. Of some 79,000 tested, about 15% had one in any assay. Active and inactive are the calls of the source. No stated cut-off is given here; in the data, active means growth inhibition above about 70%; inactive means the rest.

experiment: NCI Yeast Anticancer Drug Screen. Data for the rad50 strain (AID 155);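 further: 0% = growth of vehicle-only cultures of the same strain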; conditions: S. cerevisiae rad50 strain growth inhibition; at 50.0 µM; active compounds read high
Procedure, shortened: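 Genetically altered yeast (DNA repair pathway); compound treatment; growth inhibition vs vehicle ctrl.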

| SMILES | growth inhibition |
| --- | --- |
| CC(O)C1CC1 (stereo not given) | -17% (inactive) |
| CCOC(=O)CCC(NC(=O)c1ccc(Nc2nc3ccccc3nc2C(=O)OCC)cc1)C(=O)OCC (stereo not given) | 11.8% (inactive) |
| CC(C)C(=O)Nc1ccccc1-c1ccccc1 | 14.3% (inactive) |
| O=S(=O)(NCCNS(=O)(=O)c1ccccc1)c1ccccc1 | -10.4% (inactive) |
| Nc1cc(=S)nc(N)[nH]1 | 20.2% (inactive) |
| CC[N+](C)(CC)c1cccc(OC(=O)Nc2ccc(OC)cc2)c1 | 6% (inactive) |
| CC(=O)Nc1nc2nccn2c(=O)[nH]1 | -5.7% (inactive) |
| O=S1(=O)C=Cc2ccccc2CC1 | -4.15% (inactive) |
| C=CCOC(=O)/C=C\C(=O)OCC=C | -4.6% (inactive) |
| COc1ccc(OC)c2cc3c(cc12)C(=O)c1ccccc1C3=O | 10.6% (inactive) |
| Nc1ccc(S(=O)(=O)CC(=O)N2CCOCC2)cc1 | 6.2% (inactive) |
| Cc1cc(N(CCC#N)CCC#N)ccc1/C=C(\N=[N+]=[N-])C(=O)NC(=O)COc1ccccc1 | 16.1% (inactive) |
| O=c1[nH]c2cc(Cl)ccc2nc1/C=C(\O)c1cccc2ccccc12 | 40.9% (inactive) |
| Cc1cccnc1Nc1ncccc1C | 13.8% (inactive) |
| C[N+]([O-])=C(c1ccccc1)c1ccccc1 | -15.7% (inactive) |
| Cc1c(C2CCSc3ccccc3N2)sc2ccccc12 (stereo not given) | -17.2% (inactive) |
| CCOC(=O)c1[nH]c(Cc2[nH]c(Cc3[nH]c(C(=O)OCC)c(C)c3C(=O)OCC)c(C(=O)OCC)c2C)c(C(=O)OCC)c1C | 36.1% (inactive) |
| Cc1ccc(-c2cc(=O)c3cc(C)c(C)c(C(=O)O)c3o2)cc1C | 11.6% (inactive) |
| CC(C)OC(=O)c1cccnc1 | 16.5% (inactive) |
| CC(C)=C1CCC/C1=N\Nc1ccc([N+](=O)[O-])cc1[N+](=O)[O-] | -5.9% (inactive) |

| SMILES | growth inhibition |
| --- | --- |
| C1=Cc2ccccc2Nc2ccccc21 | -1.9% (inactive) |
| COc1ccc(/C=C(\CC(=O)c2ccc(Cl)cc2)C(=O)O)cc1 | -21.5% (inactive) |
| CC1(c2ccc(Cl)cc2)NC(=O)NC1=O (stereo not given) | -27.3% (inactive) |
| CC(=O)Oc1ccc([N+](=O)[O-])cc1 | 16.9% (inactive) |
| CC1(C)N=C(N)N=C(N)N1c1cccc(CSc2ccccc2)c1 | -14.2% (inactive) |
| O=Nc1ccc(Br)cc1 | -8.2% (inactive) |
| O=C(OC1CCc2ccccc2C1)c1ccc(N=Nc2ccccc2)cc1 (stereo not given) | 24.5% (inactive) |
| CN(/N=C/c1ccccc1)c1nnnn1-c1ccccc1 | 3.2% (inactive) |
| O=C(Nc1ccccn1)c1ccccc1 | 35% (inactive) |
| CCCCOC(=O)NC(=O)c1cc2cccc(OC)c2oc1=O | 17.1% (inactive) |
| Cc1nnc2n(c1=O)CCN2C | -1.65% (inactive) |
| Cc1ccc(N=C(C(=O)c2ccccc2)C(Nc2ccc(C)cc2)C(=O)c2ccccc2)cc1 (stereo not given) | 23.8% (inactive) |
| CCCCN(CCCC)CC(O)c1c2cccc(Cl)c2cc2c(Cl)cccc12 (stereo not given) | 98.9% (active) |
| CC(c1ccccc1)n1cnc2c(N(CCO)CCO)ncnc21 (stereo not given) | 2.5% (inactive) |
| CCOC1([N+](=O)[O-])c2ccccc2-c2nc3ccccc3cc21 (stereo not given) | 96.8% (active) |
| O=C(Nc1ccc(Br)cc1)C(=O)C(C(=O)c1ccc(Cl)c(Cl)c1)C1OC(=O)c2ccccc21 (stereo not given) | 59.1% (inactive) |
| Cc1ccc(-n2[nH]nc(C#N)c2=O)cc1 | -6.75% (inactive) |
| FC(F)(F)c1nnc(-c2ccccc2)nn1 | -8.8% (inactive) |
| C=CCOC(C)OCC=C | 17.9% (inactive) |
| COc1ccc(COC(=O)NC2CCCCC2)cc1OC | 2.5% (inactive) |

experiment: NCI Yeast Anticancer Drug Screen. Data for the mec2-1 strain (AID 157); conditions: S. cerevisiae mec2-1 strain, at 50.0 µM, active compounds read high
Procedure, shortened: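 Yeast mec2-1 mutant treated with compound. Readout: growth inhibition vs vehicle controls.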

| SMILES | growth inhibition |
| --- | --- |
| CC(O)C1CC1 (stereo not given) | -40.8% (inactive) |
| CCOC(=O)CCC(NC(=O)c1ccc(Nc2nc3ccccc3nc2C(=O)OCC)cc1)C(=O)OCC (stereo not given) | 2.55% (inactive) |
| CC(C)C(=O)Nc1ccccc1-c1ccccc1 | -1.45% (inactive) |
| O=S(=O)(NCCNS(=O)(=O)c1ccccc1)c1ccccc1 | -13.8% (inactive) |
| Nc1cc(=S)nc(N)[nH]1 | -6.75% (inactive) |
| CC[N+](C)(CC)c1cccc(OC(=O)Nc2ccc(OC)cc2)c1 | 5.25% (inactive) |
| CC(=O)Nc1nc2nccn2c(=O)[nH]1 | -3.1% (inactive) |
| O=S1(=O)C=Cc2ccccc2CC1 | -12.2% (inactive) |
| C=CCOC(=O)/C=C\C(=O)OCC=C | 30.6% (inactive) |
| COc1ccc(OC)c2cc3c(cc12)C(=O)c1ccccc1C3=O | 70.2% (active) |
| Nc1ccc(S(=O)(=O)CC(=O)N2CCOCC2)cc1 | -10.8% (inactive) |
| Cc1cc(N(CCC#N)CCC#N)ccc1/C=C(\N=[N+]=[N-])C(=O)NC(=O)COc1ccccc1 | -19.8% (inactive) |
| O=c1[nH]c2cc(Cl)ccc2nc1/C=C(\O)c1cccc2ccccc12 | 15.2% (inactive) |
| Cc1cccnc1Nc1ncccc1C | -18.8% (inactive) |
| C[N+]([O-])=C(c1ccccc1)c1ccccc1 | 5.55% (inactive) |
| Cc1c(C2CCSc3ccccc3N2)sc2ccccc12 (stereo not given) | -27.4% (inactive) |
| CCOC(=O)c1[nH]c(Cc2[nH]c(Cc3[nH]c(C(=O)OCC)c(C)c3C(=O)OCC)c(C(=O)OCC)c2C)c(C(=O)OCC)c1C | 21.2% (inactive) |
| Cc1ccc(-c2cc(=O)c3cc(C)c(C)c(C(=O)O)c3o2)cc1C | 20.6% (inactive) |
| CC(C)OC(=O)c1cccnc1 | 2.2% (inactive) |
| CC(C)=C1CCC/C1=N\Nc1ccc([N+](=O)[O-])cc1[N+](=O)[O-] | -1.35% (inactive) |

| SMILES | growth inhibition |
| --- | --- |
| C1=Cc2ccccc2Nc2ccccc21 | -7.35% (inactive) |
| COc1ccc(/C=C(\CC(=O)c2ccc(Cl)cc2)C(=O)O)cc1 | -8.85% (inactive) |
| CC1(c2ccc(Cl)cc2)NC(=O)NC1=O (stereo not given) | 3.1% (inactive) |
| CC(=O)Oc1ccc([N+](=O)[O-])cc1 | 12.7% (inactive) |
| CC1(C)N=C(N)N=C(N)N1c1cccc(CSc2ccccc2)c1 | -11.8% (inactive) |
| O=Nc1ccc(Br)cc1 | 0.35% (inactive) |
| O=C(OC1CCc2ccccc2C1)c1ccc(N=Nc2ccccc2)cc1 (stereo not given) | 5.55% (inactive) |
| CN(/N=C/c1ccccc1)c1nnnn1-c1ccccc1 | -5.7% (inactive) |
| O=C(Nc1ccccn1)c1ccccc1 | 19.6% (inactive) |
| CCCCOC(=O)NC(=O)c1cc2cccc(OC)c2oc1=O | 21.6% (inactive) |
| Cc1nnc2n(c1=O)CCN2C | 0.1% (inactive) |
| Cc1ccc(N=C(C(=O)c2ccccc2)C(Nc2ccc(C)cc2)C(=O)c2ccccc2)cc1 (stereo not given) | 3.25% (inactive) |
| CCCCN(CCCC)CC(O)c1c2cccc(Cl)c2cc2c(Cl)cccc12 (stereo not given) | 99.5% (active) |
| CC(c1ccccc1)n1cnc2c(N(CCO)CCO)ncnc21 (stereo not given) | -1.6% (inactive) |
| CCOC1([N+](=O)[O-])c2ccccc2-c2nc3ccccc3cc21 (stereo not given) | 75.5% (active) |
| O=C(Nc1ccc(Br)cc1)C(=O)C(C(=O)c1ccc(Cl)c(Cl)c1)C1OC(=O)c2ccccc21 (stereo not given) | 42.5% (inactive) |
| Cc1ccc(-n2[nH]nc(C#N)c2=O)cc1 | -20.6% (inactive) |
| FC(F)(F)c1nnc(-c2ccccc2)nn1 | -16.1% (inactive) |
| C=CCOC(C)OCC=C | 7.9% (inactive) |
| COc1ccc(COC(=O)NC2CCCCC2)cc1OC | 19.9% (inactive) |
